Screens deposited in PubChem BioAssay by National Center for Advancing Translational Sciences (NCATS).
TDP1 cell noCPT – qHTS for Inhibitors of human tyrosyl-DNA phosphodiesterase 1 (TDP1): qHTS in cells in absence of CPT | DT40 Tdp1-/- hTDP1 cells, no CPT, ATP luminescence, 48 h | Potency, µM (titrated, usually from 46.2 µM), for inactives: at the top dose activity change, negative = growth inhibition, hits mostly inhibitors | actives 15% (n = 420,000) | AID 686978, 2013; also: potency is read from the fitted curve at half-maximal effect; nearly all actives have a fitted effect of over 55% in size
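Chicken DT40 Tdp1-/- cells complemented with human TDP1, screened without camptothecin (DMSO vehicle only), 400 cells/well. Compounds pin-transferred, cells incubated at 37 °C for at least 48 hr. Growth read as ATP-dependent luminescence (CellTiter-Glo, 30 min at RT).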
ELG1 DNA repair – blocks ELG1-dependent DNA repair in HEK293T cells; HEK293T ELG1-luciferase reporter, luminescence, 16 h; DNA damage induced by 5-fluorouridine; actives 2.3% (n = 330,000); Potency, µM (doses to about 46.1 µM), for the others: at the top dose activity change, negative = inhibition, actives largely listed as inhibitors; AID 504467; also: potency is read from the fitted curve at half-maximal effect; nearly all actives have a fitted effect of over 55% in size
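HEK293T cells expressing luciferase-tagged ELG1 (2,000/well) received 5-Fluorouridine plus compound or DMSO for 16 hr at 37 °C. Luciferase was read by ONE-Glo luminescence after 30 min at room temperature.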
HT1080NT lethal – kills 2HG-producing HT-1080-NT fibrosarcoma cells | Potency, µM (series often up to 46.1 µM), inactives show at the top dose activity, negative = less viability, hits mostly cytotoxic | HT-1080-NT fibrosarcoma viability, CellTiter-Glo ATP luminescence, 48 h | AID 686970 | actives 1.6% (n = 360,000);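 also: NT is the 2HG producing partner of a matched IDH1 knockdown line; potency is read from the fitted curve at half-maximal effect; 0% = DMSO-treated cells and -100% = media-only wells without cells; nearly all actives have a fitted effect of over 55% in size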
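Fibrosarcoma NT cells, 750 per well in 5% FBS RPMI, were exposed to compound for 48 hours. Viability: CellTiter-Glo luminescence.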
HT1080 IDH1KD tx – kills HT-1080 cells with IDH1 knockdown. actives 2% (n = 360,000). AID 686971. HT-1080 IDH1 knockdown viability, ATP luminescence, 48 h. Potency, µM (doses to about 46.1 µM), for the others: at the top dose activity, negative = toxicity, hits mostly cytotoxic;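 also: potency is read from the fitted curve at half-maximal effect; 0% = DMSO wells and -100% = cell-free medium wells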
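In this qHTS, HT-1080 cells depleted of IDH1 are exposed for 48 h at 37 °C to compound titrations. Toxicity is scored from CellTiter-Glo luminescence, with DMSO as full viability and medium alone as none.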
DT40 TDP1 CPT – DT40-hTDP1 cell growth loss with CPT | chicken DT40 Tdp1-/-;hTDP1 cells + 20 nM CPT, ATP luminescence, 48 h | Potency, µM (series often up to 46.2 µM), for inactives: at the highest dose activity change, negative = growth inhibition, usual class: inhibitors | actives 12% (n = 420,000) | AID 686979; also: potency is read from the fitted curve at half-maximal effect; nearly all actives have a fitted effect of over 55% in size
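Chicken DT40 Tdp1-/- cells stably complemented with human TDP1 were seeded at 400 cells/well in medium containing 20 nM camptothecin, exposed to pin-transferred compounds, and grown at 37 °C for at least 48 hr. Viability was read as ATP luminescence.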
IL-1B inflam inh – inflammasome signaling inhibition, IL-1 beta readout. THP-1 LPS/ATP IL-1B secretion, AlphaLISA, 16 h; hits give low values. activity change, % at 57.5 µM. actives 4.7% (n = 360,000); in the data active = activity change below about -50%; inconclusive = mostly about -30% to -49%
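Secreted IL-1B measured by AlphaLISA bead assay after 16 h compound exposure of THP-1 cells; compounds (final up to 57.5 uM) added 1 h before LPS (250 ng/mL) and ATP (1.25 mM) stimulation; lower signal means less secretion.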
Starred values were filed as active, the others as inactive; ? = inconclusive; nt = no result given; [ ] = another dose, or the depositor's remark. This is a sample that favours compounds with a hit; in the whole collection about 19% have one here. Unless noted, calls follow the shape of the dose curve; as a rule, active = well fitted curve in the direction sought with a large enough effect; inconclusive = small, poorly fitted or top-dose-only effect, or another doubt; inactive = no such curve, though single readings can be large; an effect the other way counts as inactive or inconclusive. Unless noted, % is scaled to controls: 0 for no effect and ±100 for the full control effect.

SMILES	TDP1 cell noCPT	ELG1 DNA repair	HT1080NT lethal	HT1080 IDH1KD tx	DT40 TDP1 CPT	IL-1B inflam inh
CCN(CC)C(=O)c1nc(-c2cccc3ccccc23)no1	16.4µM*	nt	-0.3%	-5.5%	?	-1.3
O=C(O)CCCn1cc(NC(=O)c2cc(F)c(F)cc2Cl)cn1	23.1µM*	19.7%	-4.4%	0.0%	?	-24.1
Cc1ccc2c(c1)/C(=C/c1ccccc1F)C(=O)N2	?	-3.2%	-11.7%	-12.5%	?	-5.0
Cc1cc(N(C)Cc2ccccc2)nc2cc(O)ccc12	?	3.3%	?	?	7.4%	-56.2*
COc1ccc(N2C(=S)NC3c4cc(Cl)ccc4OC2(C)C3C(=O)N(C)C)cc1 (stereo unspecified)	?	7.9%	?	?	29.1µM*	8.2
CCC1CN(C(=O)N2CCC(C(=O)NCc3cccs3)CC2)c2cc(C)ccc2O1 (stereo unspecified)	23.1µM*	nt	nt	nt	18.4µM*	nt
Nc1nn(-c2ccccc2)c2ccc([N+](=O)[O-])cc12	?	?	?	?	-26.0%	?
CCOC(=O)[C@H]1[C@H]2COc3ccc(C)cc3[C@@H]2N2C(=O)c3cc(F)ccc3NC(=O)[C@@]12C	?	2.8%	4.0%	7.0%	?	?
COc1ccc(CN2CCC(Oc3cc(C(=O)NC4CC4)ccc3OC)CC2)c(O)c1	1.1%	1.9%	2.0%	-4.5%	-22.7%	0.4
Cc1ccc2cc(C#N)c(N3CCCN(S(=O)(=O)c4ccccc4)CC3)nc2c1	25.9µM*	-2.0%	2.3%	25.4%	?	35.2
CCc1cccc(C)c1NC(=O)Cn1c(=O)cc(C)c2c(C)nn(-c3cccc(F)c3)c21	-2.5%	nt	nt	nt	-25.1%	nt
COc1ccc(S(=O)(=O)N2CCC(C(=O)Nc3cccc(C(C)=O)c3)CC2)cc1C	?	?	2.0%	?	11.2µM*	2.5
CN(C(=O)c1cccc(NC(=O)Cc2ccc([N+](=O)[O-])cc2)c1)C1CCCCC1	14.6µM*	?	-20.5%	-16.9%	20.6µM*	-25.5
COc1ccc(-n2c(=O)c3ccccc3n(CC(=O)NCCc3ccc(OC)c(OC)c3)c2=O)cc1	-1.6%	nt	nt	nt	-3.7%	nt
CC1CCCCN1S(=O)(=O)Cc1ccccc1Cl (stereo unspecified)	7.1%	9.3%	17.5%	16.5%	17.5%	8.7
CCc1nc2sc3ccccc3c(=O)c2c(=O)n1Cc1ccco1	-29.2%	?	?	25.9µM*	?	-23.3
C[C@@H]1CN([C@H](C)CO)C(=O)CCCn2cc(nn2)CO[C@H]1CN(C)C(=O)c1ccc2ccn(C)c2c1	32.2%	nt	27.6%	2.4%	3.5%	-2.2
CC(=O)c1ccc(N2CCN(C(=O)C3CCN(S(=O)(=O)c4cccs4)CC3)CC2)cc1	13µM*	-3.9%	-18.7%	-7.2%	?	15.9
Cc1noc(C)c1C(=O)N1CCC2(CCCN(C(=O)Nc3cccc(F)c3)C2)CC1	-3.1%	nt	nt	nt	14.5%	nt
O=C(CSc1nc2ccccc2n1CCc1ccccc1)N1CCOCC1	?	3.6%	0.3%	12.3%	?	-10.0
NC(=O)c1nsc(C(=O)N(CCc2ccccc2)C(C(=O)NC2CCCC2)c2ccco2)c1N (stereo unspecified)	?	?	4.7%	-1.6%	?	-3.4
CCOc1ccc(CCNC(=O)Cn2ncn3c(cc4ccccc43)c2=O)cc1OCC	-25.7%	nt	nt	nt	-9.5%	nt
O=C(O)c1cccc(NC(=O)c2ccc(CN3C(=O)c4ccccc4C3=O)cc2)c1	0.1%	10.2%	18.5%	24.8%	-2.5%	5.6
CCC1CN(C(=O)N2CCC(C(=O)NCCc3ccc(Cl)cc3)CC2)c2ccccc2O1 (stereo unspecified)	14.6µM*	nt	nt	nt	16.4µM*	nt
C[C@@]12C(=O)Nc3ccccc3C(=O)N1[C@H]1c3cc(Cl)ccc3OC[C@@H]1[C@@H]2c1ccccc1	?	?	?	18.4µM*	?	?
SMILES	TDP1 cell noCPT	ELG1 DNA repair	HT1080NT lethal	HT1080 IDH1KD tx	DT40 TDP1 CPT	IL-1B inflam inh
COC(=O)c1c(-c2ccccc2)oc2c1C(OCCO)CCC2 (stereo unspecified)	?	nt	16.6%	11.4%	-21.7%	24.0
Cc1ccccc1Oc1nc2c(c(=O)n(C)c(=O)n2C)n1Cc1ccc(Br)cc1	-10.8%	nt	nt	nt	-7.4%	nt
CN(CC(=O)Nc1c(Cl)cccc1Cl)C(=O)C1CCN(C(=O)Nc2ccccc2)CC1	-14.3%	0.6%	2.8%	-0.3%	3.5%	-9.4
CC(=O)Nc1cccc(OCC(O)Cn2c(C)nc3ccccc32)c1 (stereo unspecified)	16.4µM*	?	-19.3%	8.0%	?	8.9
CCc1nn(C(CC)C(=O)NCc2ccc(OC)c(OC)c2)c(=O)c2cc3oc(C)cc3n12 (stereo unspecified)	9.2µM*	nt	nt	nt	16.4µM*	nt
CCCS(=O)(=O)N1CCN(Cc2ccc(OCc3ccccc3)c(OC)c2)CC1	?	nt	-8.0%	-27.7%	?	-73.5*
CCN(C(=O)COC(=O)C1CCC(C(C)(C)C)CC1)c1c(N)n(Cc2ccccc2)c(=O)[nH]c1=O (stereo unspecified)	16.4µM*	nt	-4.2%	-1.1%	20.6µM*	-2.3
COc1ccc(OCC(=O)N2CCN(S(=O)(=O)c3ccc4c(c3)OCCO4)CC2)cc1	?	nt	-7.5%	-7.1%	?	?
CCCNC(=O)CCC(=O)N1Cc2cccc(OC)c2Oc2ncccc21	0.8%	nt	nt	nt	-11.6%	nt
O=C(OCn1ncc(Cl)c(Cl)c1=O)c1ccc(C(F)(F)F)cc1	5.8µM*	?	?	?	2.91µM*	-99.2*
CSc1nc(SCCN(C)C)c2c3c(sc2n1)COC(C)(C)C3	18.4µM*	-15.0%	-23.7%	?	?	-60.9*
CC(=O)c1cccc(NC(=O)C2CCN(S(=O)(=O)c3ccc(C)cc3)CC2)c1	-28.7%	-25.7%	-4.8%	0.0%[9.24 µM]	1.6%	-13.2
O=C(Cc1ccc(S(=O)(=O)N2CCCC2)s1)Nc1cccc([N+](=O)[O-])c1	16.4µM*	?	-7.3%	-6.6%	?	-15.9
COc1ccc(Oc2nc3c(c(=O)n(C)c(=O)n3C)n2Cc2ccccc2)cc1	-28.6%	-6.6%	16.6%	20.2%	?	38.3
CC(C)c1ccc(NC(=O)CCCc2nc(-c3ccc(Cl)cc3)no2)cc1	-22.5%	nt	nt	nt	-25.4%	nt
COC(=O)CSc1ncnc2c1cnn2Cc1ccccc1	-19.4%	0.0%	6.3%	-2.6%	-1.2%	18.0
